Laboratory results as given in PubChem BioAssay AID1159580 (chemical genetic matrix, 2015).
Where “and” joins values, the source holds several entries; their conditions need not be identical. Equal entries are not always repeated. In all, about 5,500 compounds went through this assay and about 2,000 (36%) were called active. Inconclusive results (about 18%) are left out. Cut-off read from the data, not from the text of the source: active = normalized growth mostly below about 0.91 (no sharp cut-off); inconclusive = no clear call, values can overlap the other calls; inactive = mostly above about 0.92. This is one part of the list.

Assay: chemical genetic growth profiling, strain panel (AID 1159580);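 note: tested at 20 µM; growth read once vehicle control cultures reached saturation at 30 °C; 1 = growth at the plate median or of vehicle wells; lower values mean less growth of the strain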
Settings: S. cerevisiae deletion strains, growth OD

Measured: normalized growth

O=C(/C=C/c1ccccc1)c1ccc(O)cc1
active: locus YAL013W, strain DEP1, stronger effect = lower value 0.736 | locus YAL021C, strain ccr4, stronger effect = lower value 0.633 | locus YAL026C, strain drs2, stronger effect = lower value 0.192 | locus YAL030W, strain snc1, stronger effect = lower value 0.247 | locus YBL061C, strain skt5, stronger effect = lower value 0.263 | locus YBR009C, strain hhf1, stronger effect = lower value 0.0771 | locus YBR023C, strain chs3, stronger effect = lower value 0.399 | locus YBR171W, strain sec66, stronger effect = lower value 0.112 | locus YBR229C, strain ROT2, stronger effect = lower value 0.887 | locus YBR231C, strain swc5, stronger effect = lower value 0.315 | locus YBR279W, strain paf1, stronger effect = lower value 0.494 | locus YCL011C, strain gbp2, stronger effect = lower value 0.1 | locus YCL016C, strain dcc1, stronger effect = lower value 0.2 | locus YCL029C, strain bik1, stronger effect = lower value 0.831 | locus YCL061C, strain MRC1, stronger effect = lower value 0.102 | locus YCL069W, strain vba3, stronger effect = lower value 0.218 | locus YCR088W, strain abp1, stronger effect = lower value 0.157 | locus YDL005C, strain med2, stronger effect = lower value 0.64 | locus YDL035C, strain GPR1, stronger effect = lower value 0.723 | locus YDL040C, strain nat1, stronger effect = lower value 0.706 | locus YDL074C, strain BRE1, stronger effect = lower value 0.593 | locus YDL101C, strain DUN1, stronger effect = lower value 0.618 | locus YDL134C, strain PPH21, stronger effect = lower value 0.661 | locus YDL185W, strain tfp1, stronger effect = lower value 0.817 | locus YDL192W, strain arf1, stronger effect = lower value 0.726 | locus YDR001C, strain nth1, stronger effect = lower value 0.316 | locus YDR069C, strain doa4, stronger effect = lower value 0.742 | locus YDR101C, strain arx1, stronger effect = lower value 0.88 | locus YDR137W, strain rgp1, stronger effect = lower value 0.198 | locus YDR150W, strain NUM1, stronger effect = lower value 0.87 | locus YDR159W, strain sac3, stronger effect = lower value 0.26 | locus YDR162C, strain NBP2, stronger effect = lower value 0.182 | locus YDR195W, strain ref2 0.22 | locus YDR297W, strain sur2, stronger effect = lower value 0.19 | locus YDR318W, strain mcm21, stronger effect = lower value 0.788 | locus YDR334W, strain swr1, stronger effect = lower value 0.185 | locus YDR335W, strain msn5, stronger effect = lower value 0.16 | locus YDR388W, stronger effect = lower value 0.863 | locus YDR392W, strain spt3, stronger effect = lower value 0.0785 | locus YDR502C, strain sam2, stronger effect = lower value 0.758 | locus YEL003W, strain gim4, stronger effect = lower value 0.0639 | locus YEL037C, strain rad23, stronger effect = lower value 0.602 | locus YEL061C, strain CIN8 (second series), stronger effect = lower value 0.0689 | locus YEL061C, strain CIN8, stronger effect = lower value 0.506 | locus YER015W, strain faa2, stronger effect = lower value 0.264 | locus YER016W, strain bim1, stronger effect = lower value 0.176 | locus YER110C, stronger effect = lower value 0.89 | locus YER111C, strain swi4, stronger effect = lower value 0.124 | locus YER155C, strain BEM2 (second series), stronger effect = lower value 0.093 | locus YER155C, strain BEM2, stronger effect = lower value 0.568 | locus YER167W, strain BCK2, stronger effect = lower value 0.74 | locus YFR010W, strain ubp6, stronger effect = lower value 0.648 | locus YGL086W, strain mad1, stronger effect = lower value 0.733 | locus YGL167C, strain pmr1, stronger effect = lower value 0.83 | locus YGL173C, strain kem1, stronger effect = lower value 0.403 | locus YGL227W, strain vid30, stronger effect = lower value 0.0651 | locus YGL240W, strain doc1, stronger effect = lower value 0.358 | locus YGL248W, strain PDE1, stronger effect = lower value 0.716 | locus YGL253W, strain hxk2, stronger effect = lower value 0.177 | locus YGR078C, strain PAC10, stronger effect = lower value 0.429 | locus YGR135W, strain pre9, stronger effect = lower value 0.771 | locus YGR229C, strain SMI1, stronger effect = lower value 0.253 | locus YGR252W, strain gcn5, stronger effect = lower value 0.648 | locus YHR013C, strain ard1, stronger effect = lower value 0.353 | locus YHR027C, strain rpn1, stronger effect = lower value 0.51 | locus YHR079C, strain IRE1 (second series), stronger effect = lower value 0.494 | locus YHR079C, strain IRE1, stronger effect = lower value 0.788 | locus YHR129C, strain ARP1, stronger effect = lower value 0.635 | locus YHR142W, strain chs7, stronger effect = lower value 0.113 | locus YHR200W, strain rpn10, stronger effect = lower value 0.898 | locus YIL066C, strain RNR3, stronger effect = lower value 0.515 | locus YIL125W, strain kgd1, stronger effect = lower value 0.931 | locus YIR030C, strain dcg1, stronger effect = lower value 0.853 | locus YJL092W, strain hpr5, stronger effect = lower value 0.299 | locus YJL095W, strain BCK1 (second series), stronger effect = lower value 0.0714 | locus YJL115W, strain asf1, stronger effect = lower value 0.444 | locus YJL129C, strain trk1, stronger effect = lower value 0.209 | locus YJL154C, strain vps35, stronger effect = lower value 0.678 | locus YJL164C, strain tpk1, stronger effect = lower value 0.162 | locus YJL166W, strain qcr8, stronger effect = lower value 0.0857 | locus YJL168C, strain set2, stronger effect = lower value 0.913 | locus YJL187C, strain SWE1 (second series), stronger effect = lower value 0.697 | locus YJR043C, strain POL32, stronger effect = lower value 0.597
inactive: locus YBR021W, strain FUR4, stronger effect = lower value 0.891 | locus YGL078C, strain dbp3, stronger effect = lower value 0.926 | locus YHR094C, strain hxt1, stronger effect = lower value 0.944 | locus YIL073C, strain SPO22, stronger effect = lower value 0.7 | locus YJL134W, strain LCB3, stronger effect = lower value 0.93 | locus YJR066W, strain TOR1, stronger effect = lower value 0.883
0.205 (active) and 0.945 (inactive): locus YJL095W, strain BCK1, stronger effect = lower value
0.38 (active) and 0.945 (inactive): locus YHR030C, strain SLT2, stronger effect = lower value
